12-LOX inh – ALOX12 (human) lipoxygenase inhibition; P18054; purified 12hLO, xylenol orange hydroperoxide absorbance; Potency, µM (top dose mostly 108 µM), inactives show at the highest dose activity change, negative = inhibition, most hits filed as inhibitors; 580,000 compounds, 1.1% hits; AID 1671190; note: % is set by controls: 0 for no effect and ±100 for the full control effect
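Purified human 12hLO (150 nM final) in 25 mM Hepes, 0.01% Triton X-100, pH 7.0 was preincubated 15 min at room temperature with compound. Then 40 uM arachidonic acid was added, 30 min. Hydroperoxide was read by Fe-XO absorbance ratio 573/405 nm.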
G9a block – inhibitors of human histone lysine methyltransferase G9a; Q96KQ7; G9a H3K9 monomethylation, AlphaScreen, 2 h; Potency, µM (titrated, usually from 102 µM), without a hit: at the highest dose activity, negative = inhibition, usual class: inhibitors; 350,000 compounds, 8.8% hits; AID 504332; note: % is set by controls: 0 for no effect and ±100 for the full control effect; nearly all actives have a fitted effect of over 75% in size
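Chemiluminescent proximity detection of H3K9 monomethylation, read after 10 min bead incubation in the dark. Reaction: 20 nM G9a, 500 nM biotin-H3K9 peptide, 20 uM SAM cofactor, 2 h, room temperature, following 15 min enzyme-compound preincubation.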
PLK1 PBD inh – PLK1 (human) polo-box domain binding inhibition; P53350; Plk1 PBD binding of FITC phosphopeptide, fluorescence polarization; 360,000 compounds, 2.8% hits; Potency, µM, inactives show max response, negative = inhibition, most hits filed as inhibitors; note: series mostly up to about 57 µM; % is set by controls: 0 for no effect and ±100 for the full control effect; nearly all actives have a fitted effect of over 65% in size
Target sequence (P53350 whole entry, looked up, the tested form may be a part): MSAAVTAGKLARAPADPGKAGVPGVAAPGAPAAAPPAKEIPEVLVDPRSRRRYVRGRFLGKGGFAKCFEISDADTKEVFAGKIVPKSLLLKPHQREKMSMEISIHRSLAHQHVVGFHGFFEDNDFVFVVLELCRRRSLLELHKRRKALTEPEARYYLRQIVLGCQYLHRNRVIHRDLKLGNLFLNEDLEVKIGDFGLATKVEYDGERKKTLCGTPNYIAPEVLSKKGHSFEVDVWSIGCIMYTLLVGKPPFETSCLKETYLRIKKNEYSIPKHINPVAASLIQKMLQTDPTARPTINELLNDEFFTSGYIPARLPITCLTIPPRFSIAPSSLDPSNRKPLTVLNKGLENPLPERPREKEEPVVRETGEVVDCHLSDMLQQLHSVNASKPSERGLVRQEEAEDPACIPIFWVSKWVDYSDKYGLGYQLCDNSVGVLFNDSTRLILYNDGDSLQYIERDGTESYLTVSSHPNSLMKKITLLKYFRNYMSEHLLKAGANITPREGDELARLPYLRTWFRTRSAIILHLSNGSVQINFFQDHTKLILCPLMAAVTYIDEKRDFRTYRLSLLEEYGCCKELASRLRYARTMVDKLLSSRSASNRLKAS
HP1b binding inh – inhibitors of HP1-beta chromodomain binding to methylated histone tails | AID 540317 | P83916 | AlphaScreen HP1-beta / biotin-H3K9me3 peptide binding | Potency, µM (series often up to 114 µM), for the others: at the highest dose activity change, negative = inhibition, usual class: inhibitors | 390,000 compounds, 0.56% hits; note: nearly all actives have a fitted effect of over 70% in size
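AlphaScreen: HP1-beta (50 nM) preformed 30 min with biotin-H3(1-18)K9me3 peptide (50 nM) in PBS pH 7.4, 0.01% Tween-20. Compound added for 30 min at RT, then streptavidin donor/nickel chelate acceptor beads (10 ug/mL) for 30 min.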
JMJD2A Tudor inh – blocks the human JMJD2A Tudor domain. O75164. AlphaScreen JMJD2A-Tudor / H3K4me3 peptide binding. Potency, µM (series often up to 114 µM), inactives show top-dose activity change, negative = inhibition, usual class: inhibitors. 390,000 compounds, 4.4% hits. AID 504339; note: % is set by controls: 0 for no effect and ±100 for the full control effect; nearly all actives have a fitted effect of over 50% in size
BAZ2B inh – inhibitors of human BAZ2B bromodomain; Potency, µM (titrated, usually from 114 µM), for the others: at the highest dose activity change, negative = inhibition, most hits filed as inhibitors; AlphaScreen BAZ2B-H3K14Ac peptide displacement; 360,000 compounds, 4.4% hits; Q9UIF8; AID 504333; note: % is set by controls: 0 for no effect and ±100 for the full control effect; nearly all actives have a fitted effect of over 60% in size
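Complex of BAZ2B and biotin-H3K14Ac (50 nM apiece) forms over 30 min at RT, then faces library compounds up to 110 uM for another 30 min; AlphaScreen beads added, 20 min dark incubation, luminescence read.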
Numbers without * were called inactive; ? = inconclusive; nt = not tested or not shown; ! = not active in a repeat; [ ] = remark or other dose. In the library only some 9% were active in any assay of this set; here they are far more common. Calls come from the whole dose curve; as a rule, active = well fitted curve in the direction sought with a large enough effect; inconclusive = small, poorly fitted or top-dose-only effect, or another doubt; inactive = no such curve, though single readings can be large; an effect the other way counts as inactive or inconclusive. Potency is the fitted concentration of half-maximal effect.

SMILES	12-LOX inh	G9a block	PLK1 PBD inh	HP1b binding inh	JMJD2A Tudor inh	BAZ2B inh
Cc1ccccc1N(C(=O)CS(=O)CC(=O)Nc1ccc(F)cc1)C(C)C(=O)NC(C)(C)C (stereo not drawn)	0%	13%	-7%	?	-11%	3%
Cc1cc(C)c(S(=O)(=O)/N=C2\C=CC(=O)C(Cl)=C2)c(C)c1	nt	7.9µM*	28µM*	?	32µM*	-12%
Cc1cc(C)cc(NC(=O)CN2CCc3ccccc3C2)c1	-16%	27%[0.501 µM]	-5%	-44%	40µM*	32µM*
O=S(=O)(Nc1cccc(-c2ccc(N3CCCCCC3)nn2)c1)c1cccc(F)c1	53%	32µM*!	-5%	18%	-26%	-20%[57.1 µM]
O=c1cc(O)nc(SC23CC4CC(CC(C4)C2)C3)[nH]1	?	45µM*	-19%	16%	-35%	-35%
CCOC(=O)CNC(=O)CN1CCCN(S(=O)(=O)c2ccc(Br)s2)CC1	?	50µM*	-18%	34%	-14%	6%
CCOC1=C2[C@@H](CN(S(=O)(=O)c3ccc(C)cc3)[C@H]2c2ccccc2F)[C@H]2C(=O)N(CC)C(=O)[C@H]2C1	-7%	nt	1%	nt	nt	nt
O=C(O)C1CCN(Cc2oc(CO)cc(=O)c2O)C1 (stereo not drawn)	4%	nt	-10%	20%	?	nt
Cc1cccc(C)c1OC(=O)CSc1nnc(-c2ccccc2O)o1	18%	-28%[59 µM]	-13%	25%	-2%	-30%
O=C(Nc1ccc2oc(-c3cc(Br)ccc3Cl)nc2c1)c1cc2ccccc2o1	?	?	nt	38%	-27%	79µM*
CCOc1ccc(S(=O)(=O)NC(C)C(=O)NC2CCCC2)cc1 (stereo not drawn)	0%	12%	-13%	16%	-14%	2%
Cc1ccc(C)c(C(NC(=O)C2CC2)c2cccnc2)c1 (stereo not drawn)	2%	nt	nt	nt	nt	nt
Clc1ccc(OCc2nc3ccccc3[nH]2)cc1	-4%	-15%	-5%	27%	-4%	1%
O=C(Cc1ccccc1)NNC(=O)Cc1ccccc1	1%	-24%[59 µM]	-11%	30%	-20%[11.4 µM]	-3%
CCCCS(=O)(=O)CC(O)CSc1nc(-c2ccc(C)cc2)cc(-c2ccccc2)c1C#N (stereo not drawn)	-24%	7.9µM*	nt	-8%	-25%	-2%
O=C(NCc1ccccc1)c1cc(C2COCCN2C(=O)c2ccccc2)on1 (stereo not drawn)	-34%	nt	9%	nt	nt	nt
Brc1ccc(N=NNc2ccccc2)cc1	?	nt	7%	34%	-26%	40µM*
O=[N+]([O-])c1ccc(Cl)cc1C=NNc1ccccn1	2%	nt	0%	23%	-13%	nt
O=C(CS(=O)(=O)c1ccccc1)Nc1nnc(Cc2ccccc2)s1	0%	32µM*	13µM*	-13%	-7%	-26%
CCOc1cnc(-c2c(-c3c(Cl)cccc3Cl)noc2C)o1	11%	45µM*	-17%	45µM*	57%	45µM*
CCN(CC)CCCNC(=O)c1ccc(Cl)c(S(=O)(=O)Nc2ccccc2OC)c1	?	?	-5%	12%	5%	3%
Cc1ccc(C(=O)Nc2ccc3c(c2)OCCO3)cc1	0%	-8%	-14%	30%	-5%	-7%
NNC(=O)c1cn2ccccc2n1	-5%	3.2µM*	-4%	28%	20µM*	18µM*
Cc1cc(=O)n2nc(N3CCC(C(=O)NCc4cccc(Br)c4)CC3)sc2n1	0%	17%	4%	36%	-15%	-23%
COC1C(=O)CCC2(CO2)C1(O)C1(C)OC1CC=C(C)C (stereo not drawn)	63%	nt	nt	nt	nt	nt
CCOC(=O)C1CCCN(Cc2ccc3c(c2)OCO3)C1 (stereo not drawn)	?	8.9µM*	0%	25µM*	2.5µM*	50µM*
Cc1cc(C)nc(NS(=O)(=O)c2ccc(N=Cc3c(C)[nH]n(-c4ccccc4)c3=O)cc2)n1	4%	5%[59 µM]	27µM*	-5%	79µM*	-7%
Nc1nnc(SCc2ccccc2F)n1-c1ccccc1	5%[57.4 µM]	7%[12.7 µM]	0%	35%	2%	-1%
